# Test results as given in paper PMC7862700, “An all-to-all approach to the identification of sequence-specific readers for epigenetic DNA modifications on cytosine”.
# Key:
# Test in all cases: DAPPL (digital affinity profiling via proximity ligation, sequencing); 10 mM Tris-HCl pH 7.5, 50 mM NaCl, 1 mM DTT, 4% glycerol, room temperature, 30 min; GST-TFs on glutathione beads, 16-mer random dsDNA library, 0.1% formaldehyde crosslink after washing; high values mean tight binding
# FLI1 = target: T1, FLI1 (Homo sapiens, UniProt Q01543 1-452); details: protein: recombinant; tags: N-terminal GST; dsDNA, one strand shown
# T1 sequence: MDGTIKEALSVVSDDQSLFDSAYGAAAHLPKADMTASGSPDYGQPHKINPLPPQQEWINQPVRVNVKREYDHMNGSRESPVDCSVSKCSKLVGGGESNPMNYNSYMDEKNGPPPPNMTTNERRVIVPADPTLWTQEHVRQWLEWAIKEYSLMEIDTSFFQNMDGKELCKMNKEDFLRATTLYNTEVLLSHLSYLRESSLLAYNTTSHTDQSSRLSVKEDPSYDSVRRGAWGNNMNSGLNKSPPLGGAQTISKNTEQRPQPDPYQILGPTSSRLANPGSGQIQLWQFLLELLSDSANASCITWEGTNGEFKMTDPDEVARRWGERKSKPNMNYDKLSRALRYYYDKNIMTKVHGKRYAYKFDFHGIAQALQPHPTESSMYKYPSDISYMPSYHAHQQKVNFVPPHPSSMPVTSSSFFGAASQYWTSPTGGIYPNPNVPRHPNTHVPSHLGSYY
# In short: (§1)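 Human transcription factors fused to GST were expressed in yeast, captured on glutathione beads, given DNA barcodes and pooled with a GST-only negative control. Pools were incubated with 200 nmole of a 16-mer random double-stranded DNA library in Tris/NaCl/DTT/glycerol buffer at room temperature for 30 min. They were then washed, crosslinked with 0.1% formaldehyde, proximity-ligated (BsaI/T4 ligase, 1 h, 37 °C), PCR-amplified and sequenced on an Illumina NextSeq500. Binding signal is each 6-mer's read frequency for a factor divided by its frequency for the GST control.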
# ELK1 = target: T2, ELK1 (Homo sapiens, UniProt P19419 1-428); details: protein: recombinant; tags: N-terminal GST; dsDNA, one strand shown
# T2 sequence: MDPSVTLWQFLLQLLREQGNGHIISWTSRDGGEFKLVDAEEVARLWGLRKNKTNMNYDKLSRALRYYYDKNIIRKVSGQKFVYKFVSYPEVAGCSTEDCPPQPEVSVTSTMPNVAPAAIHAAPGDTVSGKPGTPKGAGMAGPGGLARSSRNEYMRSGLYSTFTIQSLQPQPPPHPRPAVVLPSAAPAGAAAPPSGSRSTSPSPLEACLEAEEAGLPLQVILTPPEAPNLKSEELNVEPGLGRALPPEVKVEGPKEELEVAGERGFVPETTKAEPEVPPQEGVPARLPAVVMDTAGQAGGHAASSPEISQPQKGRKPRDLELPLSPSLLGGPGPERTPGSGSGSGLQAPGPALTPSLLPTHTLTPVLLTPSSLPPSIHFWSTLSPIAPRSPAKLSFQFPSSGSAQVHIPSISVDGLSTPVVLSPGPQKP
# In short: as §1
# GABPA = target: T3, GABPA (Homo sapiens, UniProt Q06546 1-454); details: protein: recombinant; tags: N-terminal GST; dsDNA, one strand shown
# T3 sequence: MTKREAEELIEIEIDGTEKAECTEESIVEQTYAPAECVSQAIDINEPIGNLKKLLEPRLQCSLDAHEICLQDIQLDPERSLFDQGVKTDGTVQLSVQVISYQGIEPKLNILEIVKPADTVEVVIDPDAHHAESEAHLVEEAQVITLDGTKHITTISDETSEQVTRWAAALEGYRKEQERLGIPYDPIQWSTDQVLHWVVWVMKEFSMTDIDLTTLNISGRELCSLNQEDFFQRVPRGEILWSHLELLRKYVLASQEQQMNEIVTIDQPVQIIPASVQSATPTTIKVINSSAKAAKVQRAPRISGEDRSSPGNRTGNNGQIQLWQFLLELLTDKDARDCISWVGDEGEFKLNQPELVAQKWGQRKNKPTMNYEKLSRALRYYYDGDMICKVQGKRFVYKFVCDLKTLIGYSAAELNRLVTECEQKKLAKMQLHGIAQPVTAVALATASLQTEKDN
# In short: as §1
# ERG = target: T4, ERG (Homo sapiens, UniProt P11308 1-479); details: protein: recombinant; tags: N-terminal GST; dsDNA, one strand shown
# T4 sequence: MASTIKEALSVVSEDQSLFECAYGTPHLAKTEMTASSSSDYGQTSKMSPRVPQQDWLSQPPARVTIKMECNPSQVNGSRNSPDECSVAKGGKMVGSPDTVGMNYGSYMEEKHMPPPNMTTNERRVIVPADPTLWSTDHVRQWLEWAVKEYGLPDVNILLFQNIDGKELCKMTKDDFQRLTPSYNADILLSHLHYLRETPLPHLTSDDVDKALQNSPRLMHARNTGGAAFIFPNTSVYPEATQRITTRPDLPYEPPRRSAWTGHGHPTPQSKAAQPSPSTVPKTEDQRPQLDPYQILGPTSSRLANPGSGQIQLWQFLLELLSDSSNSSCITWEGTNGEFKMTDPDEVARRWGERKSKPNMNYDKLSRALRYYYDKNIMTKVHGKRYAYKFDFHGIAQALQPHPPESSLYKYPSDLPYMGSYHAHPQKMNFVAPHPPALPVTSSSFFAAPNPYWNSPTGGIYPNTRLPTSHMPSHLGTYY
# In short: as §1
# ELF1 = ELF1 (Homo sapiens, UniProt P32519 1-619); details: protein: recombinant; tags: N-terminal GST; dsDNA, one strand shown
# In short: as §1
# EHF = target: T5, EHF (Homo sapiens, UniProt Q9NZC4 1-300); details: protein: recombinant; tags: N-terminal GST; dsDNA, one strand shown
# T5 sequence: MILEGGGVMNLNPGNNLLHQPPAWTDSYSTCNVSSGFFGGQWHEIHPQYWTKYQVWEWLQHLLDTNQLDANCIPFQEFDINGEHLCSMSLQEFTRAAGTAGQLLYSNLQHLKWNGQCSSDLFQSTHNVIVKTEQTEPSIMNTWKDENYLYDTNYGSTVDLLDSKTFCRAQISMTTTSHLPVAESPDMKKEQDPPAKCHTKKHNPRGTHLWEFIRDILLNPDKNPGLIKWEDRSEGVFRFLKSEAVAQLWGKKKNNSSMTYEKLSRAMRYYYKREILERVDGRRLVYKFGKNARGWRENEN
# In short: as §1
# SPI1 = SPI1 (Homo sapiens, UniProt P17947 1-270); details: protein: recombinant; tags: N-terminal GST; dsDNA, one strand shown
# In short: as §1
# SPIB = SPIB (Homo sapiens, UniProt Q01892 1-262); details: protein: recombinant; tags: N-terminal GST; dsDNA, one strand shown
# In short: as §1
# ELK3 = target: T6, ELK3 (Homo sapiens, UniProt P41970 1-407); details: protein: recombinant; tags: N-terminal GST; dsDNA, one strand shown
# T6 sequence: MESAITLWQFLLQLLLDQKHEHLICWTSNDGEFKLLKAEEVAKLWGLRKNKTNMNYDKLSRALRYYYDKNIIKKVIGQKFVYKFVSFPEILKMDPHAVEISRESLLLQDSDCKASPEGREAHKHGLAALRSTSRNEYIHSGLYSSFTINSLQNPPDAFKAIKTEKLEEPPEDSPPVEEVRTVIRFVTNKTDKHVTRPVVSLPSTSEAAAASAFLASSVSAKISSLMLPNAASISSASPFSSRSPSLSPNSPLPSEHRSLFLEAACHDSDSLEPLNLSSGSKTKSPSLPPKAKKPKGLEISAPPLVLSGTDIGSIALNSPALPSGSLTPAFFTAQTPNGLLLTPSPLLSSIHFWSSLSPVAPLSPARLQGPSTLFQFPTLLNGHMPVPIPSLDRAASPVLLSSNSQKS
# In short: as §1
# FEV = target: T7, FEV (Homo sapiens, UniProt Q99581 1-238); details: protein: recombinant; tags: N-terminal GST; dsDNA, one strand shown
# T7 sequence: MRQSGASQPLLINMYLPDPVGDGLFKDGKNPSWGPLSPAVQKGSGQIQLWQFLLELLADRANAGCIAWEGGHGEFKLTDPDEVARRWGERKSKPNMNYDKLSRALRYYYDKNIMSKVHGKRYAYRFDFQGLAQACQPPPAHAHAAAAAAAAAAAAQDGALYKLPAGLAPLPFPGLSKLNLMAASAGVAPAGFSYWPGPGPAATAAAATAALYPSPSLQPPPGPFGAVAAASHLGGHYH
# In short: as §1
# ETV5 = ETV5 (Homo sapiens, UniProt P41161 1-510); details: protein: recombinant; tags: N-terminal GST; dsDNA, one strand shown
# In short: as §1
# HSF1 = HSF1 (Homo sapiens, UniProt Q00613 1-529); details: protein: recombinant; tags: N-terminal GST; chain copies: 3; dsDNA, one strand shown
# In short: as §1
# SPIC = target: T8, SPIC (Homo sapiens, UniProt Q8N5J4 1-248); details: protein: recombinant; tags: N-terminal GST; dsDNA, one strand shown
# T8 sequence: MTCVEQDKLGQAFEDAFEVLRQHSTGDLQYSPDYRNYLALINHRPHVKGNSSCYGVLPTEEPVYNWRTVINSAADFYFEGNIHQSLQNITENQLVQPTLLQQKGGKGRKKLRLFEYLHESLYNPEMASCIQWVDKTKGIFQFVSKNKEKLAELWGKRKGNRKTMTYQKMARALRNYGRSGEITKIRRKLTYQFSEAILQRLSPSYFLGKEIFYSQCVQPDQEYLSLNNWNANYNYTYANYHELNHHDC
# In short: as §1
# ELF4 = ELF4 (Homo sapiens, UniProt Q99607 1-663); details: protein: recombinant; tags: N-terminal GST; dsDNA, one strand shown
# In short: as §1
# ELK4 = target: T9, ELK4 (Homo sapiens, UniProt P28324-2 1-405); details: protein: recombinant; tags: N-terminal GST; dsDNA, one strand shown
# T9 sequence: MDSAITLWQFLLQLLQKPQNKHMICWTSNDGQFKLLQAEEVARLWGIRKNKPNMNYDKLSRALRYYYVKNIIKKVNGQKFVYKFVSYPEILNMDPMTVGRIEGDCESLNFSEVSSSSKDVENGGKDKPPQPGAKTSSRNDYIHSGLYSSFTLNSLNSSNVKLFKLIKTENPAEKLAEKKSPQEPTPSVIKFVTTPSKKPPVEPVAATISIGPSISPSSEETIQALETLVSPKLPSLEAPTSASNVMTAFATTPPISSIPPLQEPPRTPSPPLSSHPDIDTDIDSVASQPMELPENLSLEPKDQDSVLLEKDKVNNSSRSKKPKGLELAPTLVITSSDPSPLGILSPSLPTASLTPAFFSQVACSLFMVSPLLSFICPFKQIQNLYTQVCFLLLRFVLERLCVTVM
# In short: as §1
# ETV2 = target: T10, ETV2 (Homo sapiens, UniProt O00321 1-342); details: protein: recombinant; tags: N-terminal GST; dsDNA, one strand shown
# T10 sequence: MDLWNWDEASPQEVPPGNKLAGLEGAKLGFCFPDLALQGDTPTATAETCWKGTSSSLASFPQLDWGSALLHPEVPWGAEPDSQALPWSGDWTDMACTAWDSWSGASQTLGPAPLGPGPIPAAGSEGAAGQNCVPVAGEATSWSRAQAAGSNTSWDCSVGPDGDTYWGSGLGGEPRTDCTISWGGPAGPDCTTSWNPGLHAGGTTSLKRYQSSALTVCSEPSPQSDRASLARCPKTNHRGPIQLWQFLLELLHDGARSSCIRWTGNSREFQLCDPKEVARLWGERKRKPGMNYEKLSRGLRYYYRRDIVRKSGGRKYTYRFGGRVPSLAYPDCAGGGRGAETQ
# In short: as §1
# ELF3 = target: T11, ELF3 (Homo sapiens, UniProt P78545 1-371); details: protein: recombinant; tags: N-terminal GST; dsDNA, one strand shown
# T11 sequence: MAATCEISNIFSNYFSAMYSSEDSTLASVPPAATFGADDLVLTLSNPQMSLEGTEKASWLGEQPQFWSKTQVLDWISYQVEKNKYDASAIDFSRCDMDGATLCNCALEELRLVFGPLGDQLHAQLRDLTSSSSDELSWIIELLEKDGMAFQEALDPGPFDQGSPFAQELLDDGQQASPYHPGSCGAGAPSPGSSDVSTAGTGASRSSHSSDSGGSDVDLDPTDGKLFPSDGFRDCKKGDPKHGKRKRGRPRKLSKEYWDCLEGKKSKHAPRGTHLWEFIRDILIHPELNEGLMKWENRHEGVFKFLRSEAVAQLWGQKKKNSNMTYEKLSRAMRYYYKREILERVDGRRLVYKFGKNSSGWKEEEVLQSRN
# In short: as §1
# CRX = CRX (Homo sapiens, UniProt O43186 1-299); details: protein: recombinant; tags: N-terminal GST; dsDNA, one strand shown
# In short: as §1
# ETV1 = ETV1 (Homo sapiens, UniProt P50549 1-477); details: protein: recombinant; tags: N-terminal GST; dsDNA, one strand shown
# In short: as §1
# Sequence of CRX (O43186 whole entry): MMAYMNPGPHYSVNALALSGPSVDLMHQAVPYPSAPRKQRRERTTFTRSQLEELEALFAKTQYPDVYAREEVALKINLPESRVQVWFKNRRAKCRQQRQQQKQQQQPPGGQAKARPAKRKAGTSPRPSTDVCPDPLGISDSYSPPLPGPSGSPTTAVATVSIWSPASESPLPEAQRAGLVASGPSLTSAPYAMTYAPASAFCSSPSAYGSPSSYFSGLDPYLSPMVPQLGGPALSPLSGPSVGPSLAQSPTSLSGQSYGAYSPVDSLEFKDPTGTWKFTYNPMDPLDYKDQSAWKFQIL
# Sequence of SPIB (Q01892 whole entry): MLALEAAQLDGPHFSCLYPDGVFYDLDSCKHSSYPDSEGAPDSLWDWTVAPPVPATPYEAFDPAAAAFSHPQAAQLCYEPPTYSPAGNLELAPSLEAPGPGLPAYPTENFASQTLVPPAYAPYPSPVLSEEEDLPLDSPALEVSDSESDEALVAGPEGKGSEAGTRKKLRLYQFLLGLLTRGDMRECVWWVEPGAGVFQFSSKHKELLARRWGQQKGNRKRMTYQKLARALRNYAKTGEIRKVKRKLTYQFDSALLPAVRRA
# Sequence of HSF1 (Q00613 whole entry): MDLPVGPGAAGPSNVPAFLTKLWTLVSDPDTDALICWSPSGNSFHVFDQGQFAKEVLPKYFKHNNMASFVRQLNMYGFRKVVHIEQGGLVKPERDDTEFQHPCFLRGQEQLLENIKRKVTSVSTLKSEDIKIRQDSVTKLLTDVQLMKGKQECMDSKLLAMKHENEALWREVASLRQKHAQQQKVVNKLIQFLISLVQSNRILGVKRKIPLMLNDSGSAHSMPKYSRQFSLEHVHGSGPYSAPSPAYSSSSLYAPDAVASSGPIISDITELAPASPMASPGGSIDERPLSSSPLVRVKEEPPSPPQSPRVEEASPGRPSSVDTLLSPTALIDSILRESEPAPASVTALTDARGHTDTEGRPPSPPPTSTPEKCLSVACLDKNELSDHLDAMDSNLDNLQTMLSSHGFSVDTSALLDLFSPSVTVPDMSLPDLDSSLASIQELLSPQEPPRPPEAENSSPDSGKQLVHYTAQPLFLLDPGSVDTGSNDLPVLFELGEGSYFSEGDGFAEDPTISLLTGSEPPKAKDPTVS
# Sequence of ETV1 (P50549 whole entry): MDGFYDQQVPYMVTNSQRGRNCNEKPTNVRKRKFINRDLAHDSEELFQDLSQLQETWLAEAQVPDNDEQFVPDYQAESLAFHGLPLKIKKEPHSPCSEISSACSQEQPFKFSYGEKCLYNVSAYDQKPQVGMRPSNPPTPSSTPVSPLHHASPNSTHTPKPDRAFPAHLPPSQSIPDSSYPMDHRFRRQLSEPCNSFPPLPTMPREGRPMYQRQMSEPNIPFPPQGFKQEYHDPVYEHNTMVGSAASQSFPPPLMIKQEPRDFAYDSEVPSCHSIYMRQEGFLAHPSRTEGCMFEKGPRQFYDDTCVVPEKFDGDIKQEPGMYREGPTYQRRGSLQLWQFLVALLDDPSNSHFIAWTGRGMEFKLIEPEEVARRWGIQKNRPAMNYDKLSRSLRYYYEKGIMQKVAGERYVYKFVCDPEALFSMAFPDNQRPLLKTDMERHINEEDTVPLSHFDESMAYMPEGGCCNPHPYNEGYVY
# Sequence of ELF4 (Q99607 whole entry): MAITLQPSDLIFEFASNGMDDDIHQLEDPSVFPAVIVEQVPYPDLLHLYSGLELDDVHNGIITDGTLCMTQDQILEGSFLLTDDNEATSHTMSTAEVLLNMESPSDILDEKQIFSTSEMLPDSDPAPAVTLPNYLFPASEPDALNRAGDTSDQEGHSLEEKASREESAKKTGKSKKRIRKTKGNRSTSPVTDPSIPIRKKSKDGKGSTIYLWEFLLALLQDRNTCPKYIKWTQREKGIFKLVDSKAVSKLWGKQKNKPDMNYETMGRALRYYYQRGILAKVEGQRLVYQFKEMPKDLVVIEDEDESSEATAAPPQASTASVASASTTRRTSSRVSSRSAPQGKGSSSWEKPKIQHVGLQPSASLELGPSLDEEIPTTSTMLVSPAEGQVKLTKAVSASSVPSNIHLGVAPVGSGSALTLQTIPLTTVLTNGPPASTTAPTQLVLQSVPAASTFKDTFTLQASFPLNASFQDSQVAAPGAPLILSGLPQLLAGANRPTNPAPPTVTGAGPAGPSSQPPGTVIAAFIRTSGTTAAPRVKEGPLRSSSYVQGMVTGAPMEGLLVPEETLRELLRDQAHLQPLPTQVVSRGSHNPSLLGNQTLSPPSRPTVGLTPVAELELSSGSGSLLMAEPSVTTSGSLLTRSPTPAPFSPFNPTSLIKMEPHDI
# Sequence of ETV5 (P41161 whole entry): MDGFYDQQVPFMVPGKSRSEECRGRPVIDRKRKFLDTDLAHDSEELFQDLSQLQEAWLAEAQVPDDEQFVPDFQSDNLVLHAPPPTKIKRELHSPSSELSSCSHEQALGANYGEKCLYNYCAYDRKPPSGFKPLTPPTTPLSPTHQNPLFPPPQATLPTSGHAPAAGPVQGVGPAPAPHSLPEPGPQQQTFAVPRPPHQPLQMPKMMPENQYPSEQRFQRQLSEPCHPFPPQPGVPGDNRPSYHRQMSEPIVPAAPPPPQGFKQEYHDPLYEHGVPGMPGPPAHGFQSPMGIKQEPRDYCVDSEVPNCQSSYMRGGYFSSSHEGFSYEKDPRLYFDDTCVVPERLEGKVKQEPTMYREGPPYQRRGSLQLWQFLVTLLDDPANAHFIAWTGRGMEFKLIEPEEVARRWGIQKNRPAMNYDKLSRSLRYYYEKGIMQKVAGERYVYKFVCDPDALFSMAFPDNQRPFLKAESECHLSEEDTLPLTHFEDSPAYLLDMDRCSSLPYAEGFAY
# Sequence of ELF1 (P32519 whole entry): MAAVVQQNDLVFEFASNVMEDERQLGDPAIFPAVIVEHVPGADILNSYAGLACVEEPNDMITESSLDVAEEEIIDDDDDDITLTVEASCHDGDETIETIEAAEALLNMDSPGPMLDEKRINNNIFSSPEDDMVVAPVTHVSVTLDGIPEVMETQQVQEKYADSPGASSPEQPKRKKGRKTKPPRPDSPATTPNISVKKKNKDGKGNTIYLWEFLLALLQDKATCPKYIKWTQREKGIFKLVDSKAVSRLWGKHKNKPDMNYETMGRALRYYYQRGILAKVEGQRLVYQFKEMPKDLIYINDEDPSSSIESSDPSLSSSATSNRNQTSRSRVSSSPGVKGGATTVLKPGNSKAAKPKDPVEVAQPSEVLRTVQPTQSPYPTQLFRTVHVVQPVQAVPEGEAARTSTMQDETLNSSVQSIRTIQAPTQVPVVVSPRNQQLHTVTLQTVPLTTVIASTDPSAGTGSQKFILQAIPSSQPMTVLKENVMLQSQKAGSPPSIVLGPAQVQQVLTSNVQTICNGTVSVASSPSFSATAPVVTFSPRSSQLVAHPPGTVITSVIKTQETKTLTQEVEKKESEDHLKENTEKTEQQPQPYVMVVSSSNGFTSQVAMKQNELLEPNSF
sequence,measurement,setting,value
CTCCCA,binding signal,FLI1,"1.47 fold enrichment (6-mer frequency, TF over GST control)"
same,binding signal,ELK1,"1.33 fold enrichment (6-mer frequency, TF over GST control)"
same,binding signal,GABPA,"1.45 fold enrichment (6-mer frequency, TF over GST control)"
same,binding signal,ERG,"1.38 fold enrichment (6-mer frequency, TF over GST control)"
same,binding signal,ELF1,"1.41 fold enrichment (6-mer frequency, TF over GST control)"
same,binding signal,EHF,"1.39 fold enrichment (6-mer frequency, TF over GST control)"
same,binding signal,SPI1,"1.43 fold enrichment (6-mer frequency, TF over GST control)"
same,binding signal,SPIB,"1.36 fold enrichment (6-mer frequency, TF over GST control)"
same,binding signal,ELK3,"1.34 fold enrichment (6-mer frequency, TF over GST control)"
same,binding signal,FEV,"1.39 fold enrichment (6-mer frequency, TF over GST control)"
same,binding signal,ETV5,"1.37 fold enrichment (6-mer frequency, TF over GST control)"
same,binding signal,HSF1,"1.17 fold enrichment (6-mer frequency, TF over GST control)"
same,binding signal,SPIC,"1.38 fold enrichment (6-mer frequency, TF over GST control)"
same,binding signal,ELF4,"1.4 fold enrichment (6-mer frequency, TF over GST control)"
same,binding signal,ELK4,"1.44 fold enrichment (6-mer frequency, TF over GST control)"
same,binding signal,ETV2,"1.08 fold enrichment (6-mer frequency, TF over GST control)"
same,binding signal,ELF3,"1.36 fold enrichment (6-mer frequency, TF over GST control)"
same,binding signal,CRX,"1.19 fold enrichment (6-mer frequency, TF over GST control)"
same,binding signal,ETV1,"1.32 fold enrichment (6-mer frequency, TF over GST control)"
